# A selection: hits, their analogues and other compounds. The true share with any hit is near 1.1%.
# PTAP TSG101 blk: blocks PTAP/TSG101 interaction to inhibit HIV-1 budding. Fluorescence polarization, FITC-PTAP peptide / Tsg101 binding. 340,000 tested, under 10 active. Potency, µM (titrated, usually from 115 µM), for inactives: at the top dose activity change, negative = inhibition, actives largely listed as inhibitors. Q99816; active = well fitted inhibition curve with a large enough effect in the main read-out, with a control signal flat, not every such curve was filed as active; inconclusive = small, poorly fitted or top-dose-only effect, or effect the other way, or a change in a side signal; inactive = no such curve, though single readings can be large or run the other way; note: % of control where 0% means no effect
#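 Steps: Tsg101 binding domain dispensed (10 uM final), compounds pinned in DMSO, FITC-labeled PTAP-motif peptide added (50 nM final); after 20 min binding at room temperature, polarization measured.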
# Eya2 phos inh: blocks the phosphatase activity of human Eya2 | Potency, µM (titrated, usually from 76.9 µM), for the others: at the highest dose activity, negative = inhibition, usual class: inhibitors | recombinant Eya2, OMFP fluorescence dephosphorylation (OMFP is methylfluorescein phosphate) | 330,000 tested, 0.006% active; note: % is set by controls: 0 for no effect and ±100 for the full control effect
#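 Eya2 (0.2 uM) preincubated 10 min at ambient with compound, then OMFP substrate added at 50 uM; 10 min reaction in 50 mM HEPES pH 7.5, 50 mM NaCl, 5 uM MgCl2, 0.05% BSA, 1 mM DTT. Fluorescence read at Ex 485/Em 525 nm.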
# USP2a inh: USP2a (human) protease inhibition; O75604; USP2 core, Ub-CHOP2 coupled fluorogenic reporter, 485/531; Potency, µM (top dose mostly 38.3 µM), for the others: top-dose activity change, negative = inhibition, usual class: inhibitors; 330,000 tested, 0.01% active; AID 463254;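 note: plate controls were DMSO wells for no effect and full inhibition by NEM control for full effect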
# Target sequence (O75604 whole entry, looked up): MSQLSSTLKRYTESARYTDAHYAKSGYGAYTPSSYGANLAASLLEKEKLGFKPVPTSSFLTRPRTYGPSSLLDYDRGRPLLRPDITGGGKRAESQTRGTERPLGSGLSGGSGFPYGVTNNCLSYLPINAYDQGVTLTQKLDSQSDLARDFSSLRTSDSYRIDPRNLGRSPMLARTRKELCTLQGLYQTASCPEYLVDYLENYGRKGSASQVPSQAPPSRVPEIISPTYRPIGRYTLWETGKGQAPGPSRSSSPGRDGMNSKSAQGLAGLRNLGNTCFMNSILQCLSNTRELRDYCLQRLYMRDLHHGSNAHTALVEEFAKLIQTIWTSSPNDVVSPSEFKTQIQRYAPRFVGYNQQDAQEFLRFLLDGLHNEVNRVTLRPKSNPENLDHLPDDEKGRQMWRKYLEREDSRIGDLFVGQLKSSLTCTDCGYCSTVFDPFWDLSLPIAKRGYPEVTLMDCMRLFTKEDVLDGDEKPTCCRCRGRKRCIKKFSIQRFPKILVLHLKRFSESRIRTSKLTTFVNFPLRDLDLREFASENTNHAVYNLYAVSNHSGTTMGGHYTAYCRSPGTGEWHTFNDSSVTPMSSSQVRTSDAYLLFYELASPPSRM
#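 USP2 core (10nM final) preincubated 30min RT with compound in 20mM Tris-HCl pH 8.0, 2mM CaCl2, 2mM beta-mercaptoethanol, 0.05% CHAPS; 25nM Ub-CHOP2 plus 25nM reporter substrate added, fluorescence (Ex485/Em531) read after 60min.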
# 12-LOX inh: inhibitors of human 12S-lipoxygenase ALOX12; purified 12hLO, xylenol orange hydroperoxide absorbance; Potency, µM (doses to about 108 µM), for the others: top-dose activity change, negative = inhibition, usual class: inhibitors; 580,000 tested, 1.1% active; note: % is set by controls: 0 for no effect and ±100 for the full control effect
#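 Hydroperoxide product was detected by ferrous iron/xylenol orange as the 573 to 405 nm absorbance ratio. Arachidonic acid at 40 uM (final) was turned over for 30 min at room temperature by 150 nM human 12hLO, pH 7.0 Hepes buffer, after 15 min compound preincubation.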
# Active calls of the source: *; ? = inconclusive; . = no result shown; ! = repeats disagree; [ ] = another dose, or the depositor's remark. Unless noted, calls come from the whole dose curve; as a rule, active = well fitted curve in the direction sought with a large enough effect; inconclusive = small, poorly fitted or top-dose-only effect, or another doubt; inactive = no such curve, though single readings can be large; an effect the other way counts as inactive or inconclusive. Potency is the fitted concentration of half-maximal effect.
SMILES,PTAP TSG101 blk,Eya2 phos inh,USP2a inh,12-LOX inh
CC(=O)NC1(C(=O)NCC(=O)NC(C)(C)C)CCCCC1,.,.,.,9.9%
Cc1ccc(S(=O)(=O)Nc2ccc(Nc3ccccc3)cc2)cc1,-0.3%,-0.8%,-6.1%,17.8µM*
COc1ccc(-c2cc(-c3ccc4cn[nH]c4c3)cn3cncc23)cc1,.,.,.,8.91µM*
O=[N+]([O-])c1ccc(NC(=S)NCCc2ccccc2)cc1,0.9%,-6.2%,-1.8%,44.7µM*
O=C(/C=C/c1ccc(O)c(O)c1)NC(=O)c1ccccc1O,-2.6%,-18.3%,-1.2%,39.8µM*
Cc1nc(NC(=O)c2ccc3c(c2)OCCO3)ccc1Cl,.,.,.,-55.9%
CC1CCC(NC(=O)c2cc3ccccc3c(Cl)n2)CC1 (stereo unspecified),.,.,.,39.8µM*
CC(C)CC(NC(=O)C1CCC(C(C)C)CC1)C(=O)O (stereo unspecified),.,.,.,-37.4%
COc1ccc(CNC(=O)Cc2c(C)c3c(OC)cc(C)cc3oc2=O)cc1,.,.,.,29.8%
Cc1cc(C(C)(C)C)cc(C)c1CS(=O)Cc1cccc(F)c1 (stereo unspecified),.,.,.,-52.7%
O=C(Cc1ccc(F)cc1)N1CCOCC1,0.9%,-14.7%,1.9%,13.4%
O=C(c1ccco1)N(CCC(c1ccccc1)c1ccco1)Cc1ccco1 (stereo unspecified),-14.0%,-9.4%,?,17.8µM*
CN1CCN(c2ccc3ncc(Nc4cccc(C(F)(F)F)c4)n3n2)CC1,.,.,.,65.6%[176 µM]
CCN(C)c1cc2c(c3c1ccn3C)C1CCC2C1 (stereo unspecified),.,.,.,-26.0%
Cc1ccc(OCCNCc2ccccc2)c(C)c1,1.0%,-12.2%,-0.6%,?
CN(C)CCNc1oc(-c2ccc(S(=O)(=O)N(C)C)cc2)nc1C#N,.,.,.,11.5%
CC(=O)c1ccc(N2CCN(CC(O)COC(c3ccccc3)c3ccccc3C)CC2)cc1 (stereo unspecified),-2.0%,-11.3%,-7.0%,0.631µM*
CC(=O)c1ccc(OCc2coc(-c3cccc(F)c3)n2)cc1,.,.,.,44.7µM*
c1ccc(CN2CCN(Cc3c[nH]c4ccccc34)CC2)cc1,1.2%,2.3%,4.4%,7.8%
COC(=O)[C@H](CC(C)C)N(CCc1cn(CC2CCCCC2)nn1)S(=O)(=O)c1ccc(F)cc1Br,.,.,.,27.6%
C/C(=N\Nc1nc2c(s1)CCCC2)c1ccc(Cl)cc1,0.3%,-5.2%,4.9%,39.8µM*
O=S(CC(O)c1ccccc1)c1ccccc1 (stereo unspecified),.,.,.,28.2µM*
O=C(CC1CCCC1)N1CCC2(CC1)CC(N(Cc1ccc(F)cc1)C1CC1)CCO2 (stereo unspecified),.,.,.,19.7%
Cc1ccccc1-c1nc2ccccc2c(=O)n1/N=C/c1ccc([N+](=O)[O-])cc1,-7.4%,.,.,23.4%
CN(CCc1ccccc1)c1cc2c(c3c1ccn3C)C1CCC2C1 (stereo unspecified),.,.,.,44.7µM*
SMILES,PTAP TSG101 blk,Eya2 phos inh,USP2a inh,12-LOX inh
Oc1ccc(-c2csc(Nc3ncccn3)n2)c(O)c1,-5.1%,-7.5%,-3.0%,-11.0%
CCCCCn1nc(C(=O)OCC(=O)NC(C)c2ccccc2)c2ccccc2c1=O (stereo unspecified),.,.,.,-15.5%
O=C1NN(c2ccccc2)C(=O)/C1=C\c1ccccc1,-1.9%,-14.7%,1.1%,?
Cc1cccc(NC(=O)COc2ccc(/C=C\c3[nH]c(=O)[nH]c(=O)c3[N+](=O)[O-])cc2)c1,-0.3%,-3.3%,-4.4%,39.8µM*
COc1ccc(-c2cc(C(=O)NC3CC3)c3c(C4CCNC4)nn(C)c3n2)cc1 (stereo unspecified),.,.,.,9.4%[6.33 µM]
CC(C)CCNC(=O)c1cc(-c2ccco2)nc2ccccc12,-8.0%,-8.8%,3.0%,?
O=[N+]([O-])c1cc(Cl)c2cccnc2c1O,?,-15.2%,2.1%,?
S=C(NCCc1ccccc1)N/N=C/c1c(Cl)cccc1Cl,0.9%,-4.1%,4.2%,39.8µM*
C[N+](C)(CCCCCCCCCC[N+](C)(C)C1CCCCC1)C1CCCCC1,.,.,.,15.8µM*
Cc1cc(C)cc(NC(=O)CC2C(=O)Nc3nc(-c4ccccc4)nn32)c1 (stereo unspecified),.,.,.,-7.2%
S=c1[nH]c2ccccc2s1,.,.,.,28.2µM*!
CN(C)C(=O)c1ccc(-c2nc(N3CCOCC3)c3ccccc3n2)cc1,.,.,.,44.7µM*
CSc1cccc(NC(=O)Nc2cccc(-c3ccc(N4CCOCC4)nn3)c2)c1,.,.,.,5.8%
COCCN1CCOc2nc(-c3cc4ccccc4o3)ncc2C1=O,.,.,.,10.1%[176 µM]
Oc1ccc(Nc2nc(-c3ccc(F)cc3F)cs2)cc1,.,.,.,7.94µM*
Cc1ccc(C(=O)/C=C/c2ccc(-c3ccc(Cl)c(Cl)c3)o2)cc1,.,.,.,-80.5%
CCCCC(CCC(=O)Nc1ccn(-c2ccccc2)n1)C(=O)O (stereo unspecified),-4.7%,39.8µM*,11.1%,0.0%
C[N+](C)(C)CCCCCCCCCC[N+](C)(C)C,-4.9%,-7.1%,7.0%,1.3%
COc1ccc(C2C(C#N)=C(N)OC3=C2C(=O)CC(C)(C)C3)c2ccccc12 (stereo unspecified),.,.,.,7.94µM*
CC[C@H]1CN(S(=O)(=O)c2c(C)noc2C)CC[C@H]1CC(=O)NCc1cccc2ccccc12,.,.,.,1.9%
O=C(c1ccc(Cl)cc1)N1CC2(CCN(CC3CC3)C2)Cc2ccccc21 (stereo unspecified),.,.,.,11.0%[6.33 µM]
COc1ccc(CNCc2cn(-c3cccc(F)c3)nc2-c2ccc(C)o2)cc1,-7.8%,-9.9%,10.3%,44.7µM*
CCCc1noc(-c2ccn3c(CNC(=O)Cc4ccccc4Cl)nnc3c2)n1,.,.,.,44.7µM*
Cc1cc(-c2csc(Nc3ccc(O)cc3)n2)ccc1F,.,.,.,35.5µM*
O=[N+]([O-])c1ccc(CN2CCN(c3ccc([N+](=O)[O-])cc3)CC2)cc1,-1.3%,-10.9%,-0.2%,3.55µM*
SMILES,PTAP TSG101 blk,Eya2 phos inh,USP2a inh,12-LOX inh
O=C(c1ccc2c(c1)OCO2)N1CCn2c(nnc2C2CCCNC2)C1 (stereo unspecified),.,.,.,2.4%[6.33 µM]
COc1cccc(C2CC(=O)N3CN(c4cccc(Cl)c4C)CSC3=C2C#N)c1OC (stereo unspecified),-3.5%,7.7%,-1.2%,7.94µM*
Cn1nc(C2CCCN(C(=O)Nc3ccc4c(c3)OCCO4)C2)n(C2CCCC2)c1=O (stereo unspecified),.,.,.,4.2%
COc1ccc2[nH]c(C)c(C(=O)CN3CCC(Cc4ccccc4)CC3)c2c1,.,.,.,25.1µM*
CCOC(=O)CSC1=NC(=O)/C(=C\c2ccc(Cl)cc2)S1,6.7%,0.2%,13.2%,44.7µM*
CCOc1ccc(C(N)=S)cc1,.,.,.,14.1µM*
CC1=C(C(=O)N2CCOCC2)C(c2ccccc2Cl)C2=C(CCCC2=O)N1 (stereo unspecified),.,.,.,12.2%
CC(=O)NC1(C)CCN(Cc2cccc(Oc3ccccc3)c2)CC1,.,.,.,15.8µM*
O=C(NC1CCCCC1)O[C@@H]1CO[C@H]2[C@@H]1OC[C@@H]2n1nnnc1SCc1ccco1,.,.,.,3.55µM*
O=C(Cc1ccc(-c2csc(Nc3ccc(F)cc3)n2)s1)N1CCOCC1,.,.,.,31.6µM*
Cc1ccc2c(=O)c(-c3nc(-c4ccc(Cl)cc4)no3)cn(CC(=O)NCc3ccco3)c2n1,.,.,.,20µM*
CC1=CCCC(C)(C)C12CCC(C)O2 (stereo unspecified),.,.,.,9.7%[176 µM]
O=C(CSc1nc2cc(Cl)c(Cl)cc2[nH]1)c1ccc2c(c1)OCO2,0.8%,-4.1%,2.1%,?
N#CC(=C(/N)Sc1ccccc1N)/C(C#N)=C(\N)Sc1ccccc1N,.,.,.,31.6µM*!
O=c1[nH]c(=S)[nH]c2sccc12,-0.6%,0.3%,2.1%,8.91µM*

# From PubChem BioAssay
